The record followed here is PubChem BioAssay (NCATS).

Inconclusive results are not listed. A call without a number means that no potency is given here. Calls of active or inactive are those of the source. Unless noted, calls follow the shape of the dose curve; as a rule, active = well fitted curve in the direction sought with a large enough effect; inconclusive = small, poorly fitted or top-dose-only effect, or another doubt; inactive = no such curve, though single readings can be large; an effect the other way counts as inactive or inconclusive.

Cytochrome P450 2D6 (Homo sapiens), sequence (P10635 whole entry, looked up): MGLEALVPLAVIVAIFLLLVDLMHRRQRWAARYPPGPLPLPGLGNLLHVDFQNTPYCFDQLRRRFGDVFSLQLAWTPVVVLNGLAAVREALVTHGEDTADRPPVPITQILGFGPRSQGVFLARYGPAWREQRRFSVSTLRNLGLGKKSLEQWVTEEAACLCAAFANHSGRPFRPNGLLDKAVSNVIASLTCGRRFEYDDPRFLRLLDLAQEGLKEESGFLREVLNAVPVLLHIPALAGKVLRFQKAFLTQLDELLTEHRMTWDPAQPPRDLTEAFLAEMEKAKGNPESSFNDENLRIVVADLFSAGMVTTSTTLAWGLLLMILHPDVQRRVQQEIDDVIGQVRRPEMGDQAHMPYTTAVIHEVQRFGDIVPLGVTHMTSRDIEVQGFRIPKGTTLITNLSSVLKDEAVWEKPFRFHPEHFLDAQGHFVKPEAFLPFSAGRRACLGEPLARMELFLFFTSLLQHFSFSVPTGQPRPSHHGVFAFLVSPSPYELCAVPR
Cytochrome P450 3A4 (Homo sapiens), sequence (P08684 whole entry, looked up): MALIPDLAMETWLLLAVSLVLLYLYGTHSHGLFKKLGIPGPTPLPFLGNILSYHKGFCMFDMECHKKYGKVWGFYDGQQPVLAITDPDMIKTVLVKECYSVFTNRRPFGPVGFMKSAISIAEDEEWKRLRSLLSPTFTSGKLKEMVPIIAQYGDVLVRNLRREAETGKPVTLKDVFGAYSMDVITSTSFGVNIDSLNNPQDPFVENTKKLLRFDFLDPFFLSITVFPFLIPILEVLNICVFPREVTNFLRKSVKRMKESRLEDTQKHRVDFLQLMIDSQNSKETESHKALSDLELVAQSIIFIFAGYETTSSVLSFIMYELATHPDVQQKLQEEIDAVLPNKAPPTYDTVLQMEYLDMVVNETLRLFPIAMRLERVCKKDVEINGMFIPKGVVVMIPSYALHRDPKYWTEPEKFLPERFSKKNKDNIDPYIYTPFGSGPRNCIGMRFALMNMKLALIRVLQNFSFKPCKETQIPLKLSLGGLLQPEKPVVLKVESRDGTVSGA
Guanine nucleotide-binding protein G(i) subunit alpha-1 (Homo sapiens), sequence (P63096 whole entry, looked up): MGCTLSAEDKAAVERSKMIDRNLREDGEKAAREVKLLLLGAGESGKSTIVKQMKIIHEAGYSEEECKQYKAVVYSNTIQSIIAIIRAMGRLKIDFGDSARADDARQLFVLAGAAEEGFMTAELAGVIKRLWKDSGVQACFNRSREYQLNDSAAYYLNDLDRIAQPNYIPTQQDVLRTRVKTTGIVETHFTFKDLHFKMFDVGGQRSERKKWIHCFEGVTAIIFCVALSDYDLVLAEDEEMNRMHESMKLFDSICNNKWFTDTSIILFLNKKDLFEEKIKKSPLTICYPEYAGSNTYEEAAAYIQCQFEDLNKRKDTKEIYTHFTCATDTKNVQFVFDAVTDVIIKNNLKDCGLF

The first experiment addresses Guanine nucleotide-binding protein G(i) subunit alpha-1 (Homo sapiens) (UniProt P63096). Briefly: qHTS Assay for Inhibitors of RGS12 GoLoco Motif Activity (Green Fluorophore) (AID 879).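 Also: negative values mean loss of peptide binding seen as reduced polarization.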 To be noted: Galphai1/FITC-RGS12 GoLoco peptide, fluorescence polarization; series mostly up to 57.1 µM. An outline of the steps: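 A drop in FITC polarization marked displacement of the FITC-tagged RGS12 GoLoco peptide (10 nM) from Gαi1 (50 nM). Compounds were incubated 10 min at room temperature in Tris pH 7.5 buffer containing 150 mM NaCl, 0.1 mM GDP and 0.05% NP40; unlabeled peptide titration served as control.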
A general note: qHTS replaces the single test concentration by a dilution series.
Regarding `NC1(C(=O)O)CCCCC1`, the Potency entry was “inactive”.

On to `CCN1C(=O)C=CC1=O`, for which the Potency result is “inactive”.

Regarding `N#CC(C#N)=C(N)/C(C#N)=C/c1ccc(O)cc1`, the Potency entry was “inactive”.

`O=c1onc2n1-c1cc(Br)ccc1OC2`: the Potency result was “inactive”.

For the molecule `C=CCn1c(=O)c2c(nc(-c3ccc(S(=O)(=O)O)cc3)n2C)n(C)c1=O`, the Potency result is “inactive”.

Consider `N[C@H](C(=O)O)[C@H](O)C(=O)O`, for which the Potency result is “inactive”.

For `S=C(S)N1CCCC1`, the Potency result is “inactive”.

Consider `O=C(O)c1ccccc1Nc1ccccc1`, for which the Potency result was “inactive”.

`CNCCNS(=O)(=O)c1cccc2cnccc12`: the Potency result was “inactive”.

With `NC1(C(=O)O)CC1`, the Potency result was “inactive”.

Turning to `Nc1ccc(N2C(=O)c3ccccc3C2=O)c(Cl)c1`, the Potency result is “inactive”.

`COc1ccc2c(c1)c(CC(=O)O)c(C)n2C(=O)c1ccccc1`: the Potency result is “inactive”.

For `NC(=Nc1ccccc1)NC(=O)c1nc(Cl)c(N)nc1N`, the Potency result was “inactive”.

As for `COc1ccccc1N1CCN(CCCNc2c(C)c(=O)n(C)c(=O)n2C)CC1`, the Potency result was “inactive”.

Regarding `Nc1ncnc2c1ncn2C1CCCC1`, the Potency entry is “inactive”.

As to `COc1ccccc1N1CCN(CCCCN2C(=O)c3ccccc3C2=O)CC1`, the Potency entry was “inactive”.

As for `O=C(N[C@@H](Cc1ccccc1)C(=O)CCl)OCc1ccccc1`, the Potency entry is “inactive”.

Turning to `COc1cc2c(CCNC(C)=O)c[nH]c2cc1O`, the Potency entry was “inactive”.

Regarding `Clc1nccc2c1ccc1ccccc12`, the Potency entry was “inactive”.

Turning to `NCCCNCCCCNCCCN`, the Potency entry was “inactive”.

`Fc1ccc(CN(C2=NCCN2)c2c(Cl)cccc2Cl)cc1`: the Potency result was “inactive”.

`CCCn1c(=O)c2c(ncn2C)n(CCC)c1=O`: the Potency result was “inactive”.

With `CN1CCN(c2nc3cc(C(F)(F)F)ccc3n3cccc23)CC1`, the Potency result was “inactive”.

With `O=C(O)/C=C/c1ccc(O)c(O)c1`, the Potency entry was “inactive”.

Consider `CC(=O)NCCc1c[nH]c2ccc(O)cc12`, for which the Potency entry was “inactive”.

In the case of `NC(=O)CNCCC(c1ccccc1)c1ccccc1`, the Potency result is “inactive”.

Take `[Li+]`: the Potency result is “inactive”.

Turning to `O=c1[nH]c2cc(Cl)ccc2c(O)c1-c1ccc(Oc2ccccc2)cc1`, the Potency entry was “inactive”.

Consider `CCN(CC)CCCCCCCCOC(=O)c1cc(OC)c(OC)c(OC)c1`, for which the Potency entry is “inactive”.

On to `C/C(=C\c1ccc(C(=O)O)cc1)c1ccc2c(c1)C(C)(C)CCC2(C)C`, for which the Potency entry was “inactive”.

As for `Cc1cccc(C(=O)NCN2CCN(c3ccccc3C#N)CC2)c1`, the Potency entry was “inactive”.

Regarding `CCCOC(=O)c1c(-c2ccccc2)nc(CC)c(C(=O)SCC)c1CCC`, the Potency entry was “inactive”.

Take `c1ccc2nc(C3=NCCN3)ccc2c1`: the Potency entry is “inactive”.

With `Cc1nc2c(OCc3ccccc3)cccn2c1CC#N`, the Potency result is “inactive”.

For the molecule `COc1ccc(CCN(C)CCc2ccc(OC)c(OC)c2)cc1OC`, the Potency result is “inactive”.

For the next experiment, the target named is Cytochrome P450 3A4 (Homo sapiens) (UniProt P08684). Briefly: qHTS Assay for Activators of Cytochrome P450 3A4 (AID 885). Also: nearly all actives have a fitted effect of over 65% in size. To be noted: recombinant CYP3A4, Luciferin-PPXE luminescence, 60 min; series mostly up to 57.1 µM. An outline of the steps:
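Using 20nM recombinant human CYP3A4 in potassium phosphate (200mM), substrate Luciferin-PPXE at 25uM, luminescent luciferin detection followed a 60-min RT NADPH reaction; data scaled to 57 uM ketoconazole.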
For the molecule `N#CC(C#N)=C(N)/C(C#N)=C/c1ccc(O)cc1`, the Potency entry is “inactive”.

For `O=c1onc2n1-c1cc(Br)ccc1OC2`, the Potency result is “inactive”.

For the molecule `N[C@H](C(=O)O)[C@H](O)C(=O)O`, the Potency result is “inactive”.

For the molecule `S=C(S)N1CCCC1`, the Potency entry was “inactive”.

On to `O=C(O)c1ccccc1Nc1ccccc1`, for which the Potency result was “inactive”.

As for `CNCCNS(=O)(=O)c1cccc2cnccc12`, the Potency entry is “inactive”.

In the case of `Nc1ccc(N2C(=O)c3ccccc3C2=O)c(Cl)c1`, the Potency result was “inactive”.

As for `NC(=Nc1ccccc1)NC(=O)c1nc(Cl)c(N)nc1N`, the Potency entry was “inactive”.

Consider `Nc1ncnc2c1ncn2C1CCCC1`, for which the Potency entry was “inactive”.

Consider `COc1ccccc1N1CCN(CCCCN2C(=O)c3ccccc3C2=O)CC1`, for which the Potency result was “inactive”.

For the molecule `O=C(N[C@@H](Cc1ccccc1)C(=O)CCl)OCc1ccccc1`, the Potency entry was “inactive”.

In the case of `COc1cc2c(CCNC(C)=O)c[nH]c2cc1O`, the Potency result was “inactive”.

In the case of `Clc1nccc2c1ccc1ccccc12`, the Potency result was “inactive”.

Regarding `CCCn1c(=O)c2c(ncn2C)n(CCC)c1=O`, the Potency result is “inactive”.

As for `CN1CCN(c2nc3cc(C(F)(F)F)ccc3n3cccc23)CC1`, the Potency result is “inactive”.

With `O=C(O)/C=C/c1ccc(O)c(O)c1`, the Potency result is “inactive”.

Take `CC(=O)NCCc1c[nH]c2ccc(O)cc12`: the Potency result was “inactive”.

As to `NC(=O)CNCCC(c1ccccc1)c1ccccc1`, the Potency result is “inactive”.

For `[Li+]`, the Potency entry is “inactive”.

For the molecule `O=c1[nH]c2cc(Cl)ccc2c(O)c1-c1ccc(Oc2ccccc2)cc1`, the Potency entry is “inactive”.

As to `CCN(CC)CCCCCCCCOC(=O)c1cc(OC)c(OC)c(OC)c1`, the Potency result is “inactive”.

With `Cc1cccc(C(=O)NCN2CCN(c3ccccc3C#N)CC2)c1`, the Potency result is “inactive”.

On to `CCCOC(=O)c1c(-c2ccccc2)nc(CC)c(C(=O)SCC)c1CCC`, for which the Potency entry was “inactive”.

Take `c1ccc2nc(C3=NCCN3)ccc2c1`: the Potency result was “inactive”.

As for `Cc1nc2c(OCc3ccccc3)cccn2c1CC#N`, the Potency entry is “inactive”.

Regarding `COc1ccc(CCN(C)CCc2ccc(OC)c(OC)c2)cc1OC`, the Potency entry is “inactive”.

A further experiment deals with Cytochrome P450 2D6 (Homo sapiens) (UniProt P10635). Briefly: qHTS Assay for Inhibitors and Substrates of Cytochrome P450 2D6 (AID 891). Also: nearly all actives have a fitted effect of over 60% in size. Also: potency is read from the fitted curve at half-maximal effect. To be noted: recombinant CYP2D6, luciferin-ME EGE luminescence; series mostly up to 57.1 µM. An outline of the steps:
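Luminescent read-out of luciferin formed by 5 nM human CYP2D6 demethylating 30 uM Luciferin-ME EGE (Km level) over 60 min at room temperature after NADPH regeneration addition. Data normalized to full inhibition by 1.43 uM quinidine.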
With `NC1(C(=O)O)CCCCC1`, the Potency entry is “inactive”.

As for `COc1ccc2c(c1)c(CC(=O)O)c(C)n2C(=O)c1ccccc1`, the Potency entry was “inactive”.

For `Fc1ccc(CN(C2=NCCN2)c2c(Cl)cccc2Cl)cc1`, the Potency was 1.26 µM (active).

Test system in another experiment: not listed separately
The experiment in a line: qHTS Assay for Identification of Small Molecule Antagonists for NFkB Signaling Pathway (AID 895; active = well fitted inhibition curve with a large enough effect in the signal ratio, with a control signal flat, not every such curve was filed as active; the % refers to the signal ratio; also: potency is read from the fitted curve at half-maximal effect). To be noted: NFkB beta-lactamase reporter cells, FRET ratio 460/530, stimulated with 10 pM TNF alpha; series mostly up to 38.3 µM. An outline of the steps: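 Beta-lactamase reporter read-out (460 and 530 nm emission ratio, 405 nm excitation, 2 hrs substrate loading RT) after 5 hr stimulation with 10 pM TNF alpha in compound-treated NFkB-bla ME-180 cells in low-serum medium.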
For `NC1(C(=O)O)CCCCC1`, the Potency entry was “inactive”.

With `CCN1C(=O)C=CC1=O`, the Potency entry was “inactive”.

For the molecule `N#CC(C#N)=C(N)/C(C#N)=C/c1ccc(O)cc1`, the Potency result is “inactive”.

In the case of `C=CCn1c(=O)c2c(nc(-c3ccc(S(=O)(=O)O)cc3)n2C)n(C)c1=O`, the Potency result is “inactive”.

With `N[C@H](C(=O)O)[C@H](O)C(=O)O`, the Potency result was “inactive”.

`CNCCNS(=O)(=O)c1cccc2cnccc12`: the Potency is 10 µM (active).

For the molecule `NC1(C(=O)O)CC1`, the Potency entry is “inactive”.

In the case of `NC(=Nc1ccccc1)NC(=O)c1nc(Cl)c(N)nc1N`, the Potency was 7.94 µM (active).

Regarding `COc1ccccc1N1CCN(CCCNc2c(C)c(=O)n(C)c(=O)n2C)CC1`, the Potency entry is “inactive”.

On to `COc1cc2c(CCNC(C)=O)c[nH]c2cc1O`, for which the Potency entry is “inactive”.

With `Clc1nccc2c1ccc1ccccc12`, the Potency result was “inactive”.

`NCCCNCCCCNCCCN`: the Potency result was “inactive”.

Turning to `CC(=O)NCCc1c[nH]c2ccc(O)cc12`, the Potency entry was “inactive”.

Consider `[Li+]`, for which the Potency entry was “inactive”.

With `C/C(=C\c1ccc(C(=O)O)cc1)c1ccc2c(c1)C(C)(C)CCC2(C)C`, the Potency is 10 µM (active).

In the case of `c1ccc2nc(C3=NCCN3)ccc2c1`, the Potency entry is “inactive”.

Take `Cc1nc2c(OCc3ccccc3)cccn2c1CC#N`: the Potency result was “inactive”.

On to `COc1ccc(CCN(C)CCc2ccc(OC)c(OC)c2)cc1OC`, for which the Potency result is “inactive”.
